Screens (PubChem)
The entries come from a sample that favours hits as a whole.
NS1 inh – qHTS Assay for Inhibitors of Influenza NS1 Protein Function. AID 2326, 2010. 270,000 compounds, 0.4% hits. Potency, µM (titrated, usually from 46.1 µM), inactives show at the highest dose activity, positive = more growth; calls by dose curve; note: potency is the fitted concentration of half-maximal effect; actives are rising curves; nearly all actives have a fitted effect of over 50% in size
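Read-out: OD600 growth recovery of NS1-expressing budding yeast. Cells grown overnight at 30C in -URA glucose medium, washed, resuspended and diluted 1:100 in 2% galactose assay medium, pH 6.0. Same strain lacking NS1 served as positive control.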
Shiga inhibitor – A qHTS for Small Molecule Inhibitors of Shiga Toxin | 290,000 compounds, 9.2% hits | inhibition, % at 38.7 µM | Vero cells, Shiga toxin protein synthesis inhibition reporter | AID 2315, 2010; in the data active = inhibition mostly above about 28%, no sharp cut-off; inactive = mostly below about 43%; note: 0% is about no effect
AmpC detergent – qHTS Inhibitors of AmpC Beta-Lactamase (assay with detergent) | P00811 | 370,000 compounds, 0.041% hits | AmpC hydrolysis of nitrocefin, absorbance 480 nm, 0.01% Triton | Potency, µM (doses to about 114 µM), for the others: at the top dose activity change, negative = inhibition, most hits filed as inhibitors;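 note: potency is the fitted concentration of half-maximal effect; 0% = no-compound wells and -100% = no-enzyme wells; nearly all actives have a fitted effect of over 25% in size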
Target sequence (P00811 whole entry, looked up): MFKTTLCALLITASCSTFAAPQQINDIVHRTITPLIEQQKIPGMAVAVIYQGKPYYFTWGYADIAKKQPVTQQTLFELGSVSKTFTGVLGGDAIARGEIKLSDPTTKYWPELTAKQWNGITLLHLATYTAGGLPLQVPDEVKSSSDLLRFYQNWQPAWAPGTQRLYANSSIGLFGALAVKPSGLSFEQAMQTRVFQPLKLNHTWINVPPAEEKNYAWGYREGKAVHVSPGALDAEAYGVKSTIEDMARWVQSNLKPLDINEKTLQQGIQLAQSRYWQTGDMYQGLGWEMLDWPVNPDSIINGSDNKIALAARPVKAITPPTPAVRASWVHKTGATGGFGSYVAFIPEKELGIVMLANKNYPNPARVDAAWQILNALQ
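20 mM phosphate pH 7.0 + 0.01% (detergent screen) or 0.0001% Triton X-100; 5.3 nM AmpC reagent; cpd preinc 15 min RT; nitrocefin (800 uM stock) to start; A480 q20 s × 4 min; Activity was normalised to no-enzyme and no-compound control wells.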
AmpC inh no detg – qHTS Inhibitors of AmpC Beta-Lactamase (assay without detergent); 330,000 compounds, 0.52% hits; P00811; AmpC nitrocefin hydrolysis, absorbance 480 nm, 0.0001% Triton; Potency, µM (doses to about 57.1 µM), for inactives: at the highest dose activity change, negative = inhibition, actives largely listed as inhibitors; AID 485341, 2010;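 note: potency is the fitted concentration of half-maximal effect; plate controls were no compound for no effect and no enzyme for full effect; nearly all actives have a fitted effect of over 20% in size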
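20 mM phosphate pH 7.0 + 0.01% (detergent screen) or 0.0001% Triton X-100; 5.3 nM AmpC reagent; cpd preinc 15 min RT; nitrocefin (800 uM stock) to start; A480 q20 s × 4 min; Activity was normalised to no-enzyme and no-compound control wells.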
CHX counter – Cycloheximide Counterscreen for Small Molecule Inhibitors of Shiga Toxin; cell reporter, cycloheximide protein synthesis inhibition counterscreen; max response, %; 300,000 compounds, 12% hits; in the data active = max response mostly above about 13%, no sharp cut-off; inactive = mostly below about 14%; note: read at 38.3 µM for the half of the compounds with a filed dose; 0% is about no effect
Starred values were filed as active, the others as inactive; u = inconclusive; x = no result given; + = active, no number; [ ] = dose if it differs, or a comment. Unless noted, calls come from the whole dose curve; as a rule, active = well fitted curve in the direction sought with a large enough effect; inconclusive = small, poorly fitted or top-dose-only effect, or another doubt; inactive = no such curve, though single readings can be large; an effect the other way counts as inactive or inconclusive.

SMILES	NS1 inh	Shiga inhibitor	AmpC detergent	AmpC inh no detg	CHX counter
Cc1ccc(Nc2nc(N)nc(CSc3nccn3C)n2)cc1	1.4%	68.8*	3.0%	-10.7%	51.7*
CN(C)c1ccc(NC(=O)COC(=O)CNC(=O)c2cccs2)cc1	x	x	-4.8%	-12.5%	x
Cc1nnc(SCc2ccc(C(=O)O)cc2)s1	4.0%	-6.9	-1.5%	-11.5%	-6.0
O=C1CSC(c2cccs2)N1c1ccccc1 (stereo unspecified)	8.0%	-6.2	-7.8%	-6.9%	-0.9
Oc1ccccc1C1CC(c2cccs2)=NC(c2cccc(Br)c2)N1 (stereo unspecified)	x	70.5*	5.9%	-20.7%	42.2*
Fc1cccc(CSc2ccc(-c3cccs3)nn2)c1	x	x	8.8%	x	x
COC(=O)Cn1c(C)nc2c(sc3nc(C)cc(C)c32)c1=O	4.9%	111.2*	u	-5.7%	48.7*
Cc1cccc(/C(N)=N/OC(=O)COc2ccccc2Cl)c1	-1.1%	21.3*	-15.9%	-8.8%	65.8*
COc1ccccc1C(=O)Nc1cccc2cccnc12	-62.9%	42.4	-0.9%	-21.3%	38.5*
COc1cc(C(=O)Nc2ccc3c(c2)OCCO3)ccc1OC(C)C	-13.3%	+	-10.1%	6.0%	44.3*
O=C(Cn1c(=O)oc2ccccc21)Nc1ccc2c(c1)OCCO2	-6.2%	13.1	-8.5%	-51.2%	17.7*
CCCSc1nc(NCc2ccco2)c2c3c(sc2n1)COC(C)(C)C3	19.0%	46.4*	-2.9%	42.9%	25.9
CC1(NC(=O)Nc2cccc3ccccc23)CCS(=O)(=O)C1 (stereo unspecified)	5.9%	-12.2	-5.0%	-15.9%	0.4
CC(=O)c1ccc(N2CCN(S(=O)(=O)c3ccc4c(c3)CC(C)N4C(=O)C3CCC3)CC2)cc1 (stereo unspecified)	x	x	17.2%	x	x
CCOc1ccc(CNC(=O)c2cnc3sc(N4CCCCCC4)nn3c2=O)cc1OC	x	x	19.5%	x	x
CN(Cc1ccccc1)C(=O)COC(=O)c1cc(Cl)nc(Cl)c1	x	-5.5	-9.5%	-2.4%	-2.7
O=C(O)c1cc(-n2[nH]c(=O)c3ccccc3c2=O)ccc1Cl	15.4%	148.4*	6.6%	-14.1%	43.5*
CCOC(=O)c1c(C)[nH]c(C)c1S(=O)(=O)N1CCCC(C(=O)NCc2cccc(C)c2)C1 (stereo unspecified)	x	x	-0.1%	x	x
Cc1ccc(NC(=O)c2cc(S(=O)(=O)N3CCc4ccccc43)ccc2F)cc1Cl	x	x	9.5%	x	x
COc1cccc(OCC(O)CN2CCC(CN3C(=O)c4cccc5cccc(c45)C3=O)CC2)c1 (stereo unspecified)	x	13.0	1.3%	71.1%	-4.6
c1ccc(OCc2nn3c(-c4ccncc4)nnc3s2)cc1	-34.4%	-10.7	-0.7%	-7.6%	10.3
CN(CCOc1ccccc1)C(=O)c1ccc(Cl)c(S(=O)(=O)N2CCCCC2)c1	x	x	u	64.7%	x
Cc1ccc(NC(=O)C2C3CCCC2C3c2ccccc2)cc1 (stereo unspecified)	10.8%	-11.2	-4.7%	-10.4%	-2.8
Cc1cc(N)n2nc(-c3ccccc3)cc2n1	-19.6%	89.1*	-4.3%	-22.6%	59.9*
COc1cccc(C(=O)NCCS(=O)(=O)N2CCC(C)CC2)c1	x	x	-7.5%	-4.4%	x
SMILES	NS1 inh	Shiga inhibitor	AmpC detergent	AmpC inh no detg	CHX counter
Cc1cc(Cl)c2oc(C(=O)N(C)Cc3nccn3C)c(C)c2c1	-27.1%	10.1	-10.7%	151.7%	7.9
O=C(c1cccc(C(F)(F)F)c1)C1CCCN(C(=O)C2CCOCC2)C1 (stereo unspecified)	8.2%	3.5	2.3%	77.9%	14.3*
COc1ccccc1CNS(=O)(=O)c1cc(C(=O)NCC2CCCO2)c(Cl)cc1Cl (stereo unspecified)	x	x	x	-7.4%	x
Cc1ccccc1N(CC(=O)N/N=C/c1ccc(N(C)C)cc1)C(=O)c1ccccc1	-81.4%	31.0	-8.9%	8.0%	33.6*
c1ccc(CN2CCCC3(CCCN(Cc4nc(COc5ccccc5)no4)C3)C2)cc1 (stereo unspecified)	0.7%	15.4	-4.0%	10.1%	9.0
CCOc1ccc(C(=O)NCCn2cc(SCC(=O)NCCc3ccc(OC)c(OC)c3)c3ccccc32)cc1	x	x	1.1%	x	x
O=C(NN=C1CCCCCCC1)c1ccc(F)cc1	-2.1%	76.4*	0.7%	-3.6%[2.29 µM]	24.0*
Cc1ccc2nc(-c3ccc(NC(=O)CCN4C(=O)c5ccccc5C4=O)cc3)sc2c1	u	78.9*	2.4%	-8.4%	55.5*
Cc1nc2ccccn2c1C(=O)CSc1ccccc1	x	38.0*	u	0.2%	30.5*
CN(C)S(=O)(=O)c1cccc(COC(=O)c2ccc3c(c2)OCO3)c1	x	37.0	-11.6%	-6.8%	12.8
CC(=O)c1ccc(-c2nc3ccccc3n2C)o1	-17.6%	56.5*	u	-18.1%	36.4*
O=C1c2ccccc2NC(c2ccc3c(c2)OCCO3)N1c1ccc2c(c1)OCCO2 (stereo unspecified)	-1.2%	80.6*	-13.6%	-10.0%	44.0*
Cc1cc(C)c2c(N)c(C(=O)Nc3ccc([N+](=O)[O-])cc3)sc2n1	4.2%	41.9*	0.6%	-12.4%	19.8*
COc1ccc(/C=C/C(=O)NCc2ccccn2)cc1	14.1%	33.6*	-8.7%	-9.8%	16.9*
O=C1CC(c2ccc(F)cc2)Cc2nc(N3CCc4ccccc43)ncc21 (stereo unspecified)	7.08µM*	22.0	-9.8%	-14.8%	2.9
COC(=O)c1cccc(NC(=O)c2cc(OC)c(OC)c(OC)c2Br)c1	6.7%	20.0	u	1.7%	4.8
CCOC(=O)c1sc(NCCNc2nc(C)c(C(=O)OCC)s2)nc1C	0.9%	8.2	-6.9%	-3.4%	-2.9
CC(=O)c1c(N2CCOCC2)nc2ccc(Cl)cc2c1-c1ccccc1	-4.2%	-8.2	1.3%	91.2%	-0.7
COC(=O)c1sccc1N/N=C/c1ccc(OC)c(OC)c1OC	-8.0%	39.2*	-14.1%	35.4%	46.7*
CCOc1ccc(Nc2nc(N3CCCC3)nc(N3CCN(c4ccc(OC)cc4)CC3)n2)cc1	x	-11.7	5.8%	-37.6%	-1.2
CCC(=O)c1ccc(N2CCCCC2)c(F)c1	-2.2%	9.5	-0.9%	-0.7%	-5.0
CCOc1ccc(OCC)c(NC(=O)c2cnc3c(-c4ccccc4)c(C)nn3c2C)c1	x	x	7.1%	x	x
Cc1cccc(Cn2cnc3c(nnn3Cc3ccccc3F)c2=O)c1	-3.0%	-7.5	1.5%	-16.8%	-4.3
CCc1c(-c2ccccc2)nc2sc3c(c2c1N)CCCC3	-7.5%	63.8	-6.9%	-28.3%	19.3*
COC(=O)c1ccc(-c2ccc(/C=N/N3C(=O)C4C5C=CC(C6CC56)C4C3=O)o2)cc1 (stereo unspecified)	-29.7%	131.6*	1.7%	-31.0%	75.0*
SMILES	NS1 inh	Shiga inhibitor	AmpC detergent	AmpC inh no detg	CHX counter
COc1ccc(/C=C/c2nc3ccccc3n2C)cc1	x	-36.6	-0.6%	-31.4%	-21.7
Cc1cc(/C=C2/NC(=S)NC2=O)c(C)n1-c1cccnc1	x	50.8*	6.0%	-28.6%	37.2*
CN(CC(=O)Nc1ccccc1F)Cc1cccs1	3.2%	7.9	1.1%	-3.0%	7.8
CCCn1c(NCc2cccc(OC)c2O)nc2ccccc21	-8.7%	39.2*	1.2%	-29.0%	27.9*
CCOc1ccc(NC(=O)CSc2nnc(-c3ccc(C)cc3)c(-c3ccc(C)cc3)n2)cc1	x	x	-4.4%	x	x
CC(C)(C)c1ccc(-c2nnc3sc(-c4ccccn4)nn23)cc1	1.1%	91.3*	u	-21.1%	46.2*
